Among the data in PubChem BioAssay (EPA / NIEHS) are outcome and AC50 values, retold here.

Structures are written as SMILES. Results filed as inconclusive are left out. Activity calls are given as the source filed them. The calls were made as follows, unless noted: active = hit-call score of the fitted dose curve at least 0.9, where 1 is the maximum; inactive = score below 0.9.

Assay [1] can be described thus: BSK_LPS_PGE2: BioMAP Diversity Plus: LPS Assay for Prostaglandin E2 (PGE2) Biomarker Activity (AID 2283082). Conditions: primary human HUVEC with PBMC; actives raise or lower the signal. The gist of the method: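 Compounds were added to the LPS co-culture of endothelium and PBMC, and PGE2 was measured by ELISA after 24 h. Responses in either direction were fitted with DMSO as baseline.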

Read-out in assay [2]: Tissue Factor, F3 (gene 2152)
The assay can be described thus: BSK_LPS_TissueFactor: BioMAP Diversity Plus: LPS Assay for Tissue Factor Biomarker Activity (AID 2283084). The conditions noted are these: primary human HUVEC with PBMC; actives raise or lower the signal. The gist of the method: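 HUVEC/PBMC co-culture, LPS-activated; CD142 ELISA read 24 h post-dose; bidirectional curve fit vs DMSO negative control.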

Read-out in assay [3]: Vascular cell adhesion molecule 1 (VCAM1), VCAM1 (gene 7412)
The assay can be described thus: BSK_LPS_VCAM1: BioMAP Diversity Plus: LPS Assay for Vascular cell adhesion molecule 1 (VCAM1) Biomarker Activity (AID 2283086). Conditions: primary human HUVEC with PBMC; actives raise or lower the signal. The method, boiled down:
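Cells are dosed in an LPS-stimulated endothelial/mononuclear co-culture and, after 24 h, VCAM-1 is quantified by ELISA. Activity in either direction is fitted relative to the DMSO negative control.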

Read-out in a further assay: CD38, CD38 (gene 952)
The assay is described as follows: BSK_SAg_CD38: BioMAP Diversity Plus: SAg Assay for CD38 Biomarker Activity (AID 2283087). Conditions: primary human HUVEC with PBMC; actives raise or lower the signal. The gist of the method:
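CD38 quantified by ELISA (fluorescence) in a superantigen-activated endothelial cell–PBMC co-culture at 24 h post-dose. Activity fitted in both directions relative to DMSO; parallel SRB and Alamar Blue cytotoxicity read-outs.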

Read-out in another assay: CD40, CD40 (gene 958)
The assay can be described thus: BSK_SAg_CD40: BioMAP Diversity Plus: SAg Assay for CD40 Biomarker Activity (AID 2283088). Conditions: primary human HUVEC with PBMC; actives raise or lower the signal. The gist of the method: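 HUVEC/PBMC co-culture, 24 h post-dose; CD40 by ELISA, fluorescence intensity; bidirectional fit vs DMSO negative control.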

Read-out in a further assay: CD69, CD69 (gene 969)
The assay can be described thus: BSK_SAg_CD69: BioMAP Diversity Plus: SAg Assay for CD69 Biomarker Activity (AID 2283089).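 As to AC50: cell surface CD69 protein quantified by ELISA with fluorescence detection.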 Conditions: primary human HUVEC with PBMC; actives raise or lower the signal. The method, boiled down: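 HUVEC co-cultured with PBMC were dosed with chemical, and CD69 was measured by ELISA with fluorescence read-out 24 h later. Bidirectional curve fitting used DMSO as negative control and activity baseline.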

Read-out in assay [4]: Monocyte Chemoattractant Protein-1 (MCP1), CCL2 (gene 6347)
The assay is described as follows: BSK_SAg_MCP1: BioMAP Diversity Plus: SAg Assay for Monocyte Chemoattractant Protein-1 (MCP1) Biomarker Activity (AID 2283090). Conditions: primary human HUVEC with PBMC; actives raise or lower the signal. The method, boiled down: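 Values derive from bidirectional fitting of ELISA-measured MCP1 against DMSO controls. Readings were taken 24 h after dosing human vascular endothelial cells co-cultured with peripheral blood mononuclear cells under superantigen stimulation.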

Read-out in assay [5]: E-selectin (Homo sapiens) (UniProt P16581)
The assay is described as follows: BSK_SAg_Eselectin: BioMAP Diversity Plus: SAg Assay for Eselectin Biomarker Activity (AID 2283091). The conditions noted are these: primary human HUVEC with PBMC; actives raise or lower the signal. The gist of the method: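 E-selectin ELISA readout at 24 h post-dosing in human umbilical vein endothelial cell/PBMC co-culture; gain or loss of signal fitted relative to DMSO baseline.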

Read-out in assay [6]: Monokine induced gamma interferon (MIG), CXCL9 (gene 4283)
The assay can be described thus: BSK_SAg_MIG: BioMAP Diversity Plus: SAg Assay for Monokine induced gamma interferon (MIG) Biomarker Activity (AID 2283092). Conditions: primary human HUVEC with PBMC; actives raise or lower the signal. The method, boiled down: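 HUVEC plus human PBMC co-culture, chemicals dosed and MIG (CXCL9) quantified by ELISA at 24 h. Bidirectional curve fitting against DMSO as negative control and baseline, so both gain and loss of signal count as activity.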

The nature of assay [7]: BSK_SAg_PBMCCytotoxicity: PBMC Cytotoxicity Assessment in the BioMAP Diversity Plus: SAg Assay (AID 2283093).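 Also: PBMC viability measured as Alamar Blue reduction fluorescence at 546/580 nm; fitted both ways against DMSO so a hit may be loss or gain of signal.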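 As to AC50: PBMC superantigen activated with SEB plus TSST-1 one hour after compound addition.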 The conditions noted are these: primary human HUVEC with PBMC. The method, boiled down:
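Alamar Blue reduction (6 h, ex/em 546/580 nm) read after 90 h culture of PBMC pre-dosed 1 h then stimulated with SEB plus TSST-1, 20 ng/mL each. Gain or loss of signal fitted relative to DMSO.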

Read-out in assay [8]: Interleukin-8 (IL8), CXCL8 (gene 3576)
The assay can be described thus: BSK_SAg_IL8: BioMAP Diversity Plus: SAg Assay for Interleukin-8 (IL8) Biomarker Activity (AID 2283094). The conditions noted are these: primary human HUVEC with PBMC; actives raise or lower the signal. The gist of the method:
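Chemicals were dosed onto a human endothelial–PBMC co-culture, and IL-8 was quantified by ELISA after 24 h. Both increases and decreases were fitted relative to DMSO.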

Assay [9] is described as follows: BSK_SAg_Proliferation: Cell Proliferation Assessment in the BioMAP Diversity Plus: SAg Assay (AID 2283095).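 Also: relative cell number as total protein by SRB absorbance in sub-confluent culture.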 The conditions noted are these: primary human HUVEC with PBMC. The method, boiled down: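 Absorbance of sulforhodamine B at 560 nm reports total protein in a human vascular endothelial/PBMC co-culture after 96 h chemical exposure. Gain or loss of signal is fitted in both directions against DMSO.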

Assay [10] can be described thus: BSK_SAg_SRB: Viability Assessment in the BioMAP Diversity Plus: SAg Assay (AID 2283096).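 Also: cells read one day after compound addition; hits may be either gain or loss of signal compared with DMSO.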 The conditions noted are these: primary human HUVEC with PBMC. The method, boiled down:
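SRB absorbance at 560 nm served as the viability read-out. Cells (HUVEC plus peripheral blood mononuclear cells) were TCA-fixed and stained 24 h post-dosing; activity fitted in both directions against DMSO controls.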

Read-out in assay [11]: Tumor necrosis factor (Homo sapiens) (UniProt P01375)
The assay can be described thus: BSK_LPS_TNFa: BioMAP Diversity Plus: LPS Assay for Tumour Necrosis Factor alpha (TNFa) Biomarker Activity (AID 2283085).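 Also: TNFa protein level quantified by ELISA in the co-culture.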 Conditions: primary human HUVEC with PBMC; actives raise or lower the signal. The gist of the method:
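Cells (umbilical vein endothelium plus peripheral blood mononuclear cells) were dosed with chemical, incubated 24 h, then TNFa was quantified by ELISA; values derive from bidirectional fitting with DMSO as baseline.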

In assay [12] the target is human CYP2A6, CYP2A6 (gene 1548) (UniProt P11509). The assay is described as follows: NVS_ADME_hCYP2A6: NovaScreen (NVS) CYP450-related Enzyme Activity (ADME) Assay for human CYP2A6 (AID 2283099; active = hit-call score of the fitted dose curve at least 0.9, where 1 is the maximum). The gist of the method: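 Insect-cell-expressed human CYP2A6 enzyme activity measured by fluorescence intensity 0.5 hour post-dosing. Compounds screened at 10 uM in duplicate, then hits tested singly in concentration series (max 20 uM); acetonitrile baseline.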

The target of assay [13] is human CYP1A1, CYP1A1 (gene 1543) (UniProt P04798). The assay is described as follows: NVS_ADME_hCYP1A1: NovaScreen (NVS) CYP450-related Enzyme Activity (ADME) Assay for human CYP1A1 (AID 2283100; active = hit-call score of the fitted dose curve at least 0.9, where 1 is the maximum). The gist of the method: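 Read-out: fluorescence intensity from enzymatic turnover of substrate by recombinant CYP1A1, loss of signal indicating inhibition. Incubation 1 h post-dose. Primary single-point 10 uM in duplicate; actives rerun singly with top concentration 20 uM.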

Assay [14] concerns the target human CYP2D6, CYP2D6 (gene 1565) (UniProt P10635). The assay can be described thus: NVS_ADME_hCYP2D6: NovaScreen (NVS) CYP450-related Enzyme Activity (ADME) Assay for human CYP2D6 (AID 2283107; active = hit-call score of the fitted dose curve at least 0.9, where 1 is the maximum). The method, boiled down: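 Fluorescence intensity read 1 h post-dosing; insect-cell-expressed recombinant protein with fluorogenic substrate, no cells. Activity is scored as signal loss relative to acetonitrile baseline, first at a single 10 uM concentration in duplicate, then as concentration series for confirmed actives.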

E-selectin (Homo sapiens), sequence (P16581 whole entry, looked up): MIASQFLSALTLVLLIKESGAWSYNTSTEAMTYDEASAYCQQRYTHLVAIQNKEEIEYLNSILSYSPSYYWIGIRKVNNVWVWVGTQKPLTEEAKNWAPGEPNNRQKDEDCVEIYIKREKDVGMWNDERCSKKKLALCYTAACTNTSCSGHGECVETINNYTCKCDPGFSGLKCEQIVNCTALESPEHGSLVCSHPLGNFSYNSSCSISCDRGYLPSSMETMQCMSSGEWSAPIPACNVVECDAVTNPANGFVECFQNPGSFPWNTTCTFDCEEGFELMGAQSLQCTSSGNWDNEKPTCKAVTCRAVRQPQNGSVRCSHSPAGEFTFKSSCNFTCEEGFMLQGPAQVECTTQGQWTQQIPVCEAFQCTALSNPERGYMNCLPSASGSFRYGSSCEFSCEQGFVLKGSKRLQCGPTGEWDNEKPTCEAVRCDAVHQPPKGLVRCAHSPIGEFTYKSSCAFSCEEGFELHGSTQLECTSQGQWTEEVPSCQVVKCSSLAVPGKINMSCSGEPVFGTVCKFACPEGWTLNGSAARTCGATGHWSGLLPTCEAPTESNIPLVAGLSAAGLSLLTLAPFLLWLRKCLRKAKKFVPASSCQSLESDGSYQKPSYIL
Tumor necrosis factor (Homo sapiens), sequence (P01375 whole entry, looked up): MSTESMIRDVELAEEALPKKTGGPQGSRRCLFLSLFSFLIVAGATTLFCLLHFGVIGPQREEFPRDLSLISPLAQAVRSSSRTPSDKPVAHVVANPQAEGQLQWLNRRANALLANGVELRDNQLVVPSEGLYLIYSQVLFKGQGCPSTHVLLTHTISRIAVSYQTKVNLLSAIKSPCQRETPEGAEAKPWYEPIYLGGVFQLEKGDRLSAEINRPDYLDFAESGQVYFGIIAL
human CYP2A6, CYP2A6 (gene 1548), sequence (P11509 whole entry, looked up): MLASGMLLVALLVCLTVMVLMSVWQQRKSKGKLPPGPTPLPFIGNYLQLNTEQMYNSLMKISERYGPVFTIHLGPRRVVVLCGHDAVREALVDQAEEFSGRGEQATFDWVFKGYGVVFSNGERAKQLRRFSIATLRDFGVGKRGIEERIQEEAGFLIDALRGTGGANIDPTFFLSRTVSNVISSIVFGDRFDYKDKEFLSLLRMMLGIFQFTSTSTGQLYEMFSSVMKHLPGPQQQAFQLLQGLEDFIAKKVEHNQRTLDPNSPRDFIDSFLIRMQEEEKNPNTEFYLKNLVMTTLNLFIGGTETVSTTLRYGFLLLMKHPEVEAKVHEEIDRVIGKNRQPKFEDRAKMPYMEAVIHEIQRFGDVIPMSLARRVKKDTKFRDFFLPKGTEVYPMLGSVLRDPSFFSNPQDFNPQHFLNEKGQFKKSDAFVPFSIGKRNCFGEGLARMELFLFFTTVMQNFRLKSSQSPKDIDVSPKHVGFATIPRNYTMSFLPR
human CYP1A1, CYP1A1 (gene 1543), sequence (P04798 whole entry, looked up): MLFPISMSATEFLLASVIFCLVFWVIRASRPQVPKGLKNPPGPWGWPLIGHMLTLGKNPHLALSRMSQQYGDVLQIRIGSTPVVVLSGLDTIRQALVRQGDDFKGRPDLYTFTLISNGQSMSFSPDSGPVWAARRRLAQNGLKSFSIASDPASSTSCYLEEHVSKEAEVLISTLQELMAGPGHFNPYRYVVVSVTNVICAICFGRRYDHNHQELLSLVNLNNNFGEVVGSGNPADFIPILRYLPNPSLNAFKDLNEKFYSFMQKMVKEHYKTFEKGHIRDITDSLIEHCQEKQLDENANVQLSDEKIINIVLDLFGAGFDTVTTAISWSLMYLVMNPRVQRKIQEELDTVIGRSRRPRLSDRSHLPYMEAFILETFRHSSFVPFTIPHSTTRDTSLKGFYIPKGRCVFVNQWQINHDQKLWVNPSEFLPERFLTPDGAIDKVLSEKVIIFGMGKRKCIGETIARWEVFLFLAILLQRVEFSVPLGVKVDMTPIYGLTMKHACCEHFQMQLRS
human CYP2D6, CYP2D6 (gene 1565), sequence (P10635 whole entry, looked up): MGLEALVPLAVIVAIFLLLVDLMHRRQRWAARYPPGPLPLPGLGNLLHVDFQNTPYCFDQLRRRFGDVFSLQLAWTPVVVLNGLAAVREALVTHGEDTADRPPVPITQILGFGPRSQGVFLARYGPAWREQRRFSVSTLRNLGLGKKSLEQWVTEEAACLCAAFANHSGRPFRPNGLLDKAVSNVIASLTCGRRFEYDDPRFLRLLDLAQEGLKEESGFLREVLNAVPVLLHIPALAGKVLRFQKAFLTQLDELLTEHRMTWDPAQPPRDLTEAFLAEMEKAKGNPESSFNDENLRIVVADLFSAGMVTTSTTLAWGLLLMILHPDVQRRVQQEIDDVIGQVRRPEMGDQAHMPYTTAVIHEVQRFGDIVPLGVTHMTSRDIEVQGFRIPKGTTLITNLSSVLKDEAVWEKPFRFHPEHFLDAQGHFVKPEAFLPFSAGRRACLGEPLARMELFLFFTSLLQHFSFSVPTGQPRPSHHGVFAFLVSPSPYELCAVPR

For `Cc1ccc(N=C=O)cc1N=C=O`, the outcome in [1] is “inactive”; in assay [2], “inactive”; in [3], “inactive”; with CD38, CD38 (gene 952) it was “inactive”; with CD40, CD40 (gene 958) it was “inactive”; with CD69, CD69 (gene 969), “inactive”. Further, the result in [4], in assay [5], in assay [6], in [7], in [8] and in [10] was inactive. Moreover, the AC50 – broadly, the concentration giving half of the maximal activity seen – in assay [9] was 10.5 µM (active).
For `CN(C)c1ccccc1`, the outcome was “inactive” in assay [1]; “inactive” in [2]; “inactive” in assay [3]; “inactive” with CD38, CD38 (gene 952); “inactive” with CD40, CD40 (gene 958); “inactive” with CD69, CD69 (gene 969). For the same molecule, the result in assay [4], in [5], in assay [6], in assay [7], in assay [8] and in assay [9] was inactive. Moreover, the result in assay [10] was inactive.
For the molecule `O=[N+]([O-])C(Br)(CO)CO`, the outcome in [1], in assay [12] and in [14] was inactive. Moreover, the AC50 in assay [2] is 28.4 µM (active); in assay [11], 31.7 µM (active); in assay [3] it was 30.1 µM (active); in the assay with CD38, CD38 (gene 952) it was 31.3 µM (active); in the assay with CD40, CD40 (gene 958), 28.1 µM (active); with CD69, CD69 (gene 969), 28.5 µM (active). In addition, the AC50 in assay [4] was 31.1 µM (active); in assay [5], 24.7 µM (active); in assay [6], 39.1 µM (active); in assay [7], 22.5 µM (active); in assay [8], 27.6 µM (active); in assay [9] it was 8.35 µM (active). Further, the AC50 is 30.6 µM (active) in [10] and 12.7 µM (active) in assay [13].
Turning to `CC(C)(OOC(C)(C)c1ccccc1)c1ccccc1`, the outcome in [1], in [2] and in [12] was inactive. The AC50 in [11] was 31.7 µM (active); in assay [3], 30.7 µM (active); in the assay with CD38, CD38 (gene 952) it was 33.5 µM (active); with CD40, CD40 (gene 958) it was 31 µM (active); with CD69, CD69 (gene 969), 31.6 µM (active); in assay [4], 33 µM (active). Besides, the AC50 in assay [5] is 37 µM (active); in assay [6], 31.3 µM (active); in [7], 27 µM (active); in assay [8] it was 30.2 µM (active); in [9] it was 16.4 µM (active); in [10], 32.7 µM (active).
In the case of `O=Cc1ccco1`, the outcome was “inactive” in assay [1]; “inactive” in [2]; “inactive” in [3]; “inactive” with CD38, CD38 (gene 952); “inactive” with CD40, CD40 (gene 958); “inactive” in the assay with CD69, CD69 (gene 969). Besides, the result in assay [4], in assay [5], in assay [6], in assay [7], in assay [8] and in assay [9] was inactive. Besides, in assay [10], the result was inactive.
